Results published in PubChem BioAssay (NCI).
About 79,000 compounds went through this panel and 15% of them were active in at least one assay; those are over-represented in the sample as a whole. Rule as the data show it: active = growth inhibition above about 70%; inactive = the rest.

Assays:
[1] = NCI Yeast Anticancer Drug Screen. Data for the rad50 strain (AID 155);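 also: 0% = growth of vehicle-only cultures of the same strain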; details: S. cerevisiae rad50 strain growth inhibition; at 50.0 µM; active compounds read high
Procedure, shortened: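 Compounds were tested on a yeast strain with an engineered DNA damage repair alteration; the reported value is growth inhibition normalised to vehicle treatment.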

[2] = NCI Yeast Anticancer Drug Screen. Data for the mec2-1 strain (AID 157); details: S. cerevisiae mec2-1 strain, at 50.0 µM, active compounds read high
Procedure, shortened: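 Test agents were screened against the mec2-1 yeast strain, with defined DNA repair or cell cycle alteration. Growth was scored as inhibition against vehicle-only controls.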

[3] = NCI Yeast Anticancer Drug Screen. Data for the sgs1 mgt1 strain (AID 161);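 also: 0% = growth of cultures given vehicle only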; details: S. cerevisiae sgs1 mgt1 strain, at 50.0 µM, active compounds read high
Procedure, shortened: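 Read-out: growth inhibition vs vehicle controls. Cells: mutant yeast strain deficient in DNA damage repair.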

[4] = NCI Yeast Anticancer Drug Screen. Data for the cln2 rad14 strain (AID 165);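 also: 0% = growth equal to vehicle treated cultures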; details: S. cerevisiae cln2 rad14 strain, at 50.0 µM, active compounds read high
Procedure, shortened: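 Growth of compound-exposed yeast (cln2 rad14 genotype) measured and expressed as inhibition relative to vehicle.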

[5] = NCI Yeast Anticancer Drug Screen. Data for the bub3 strain (AID 167); details: S. cerevisiae bub3 mutant strain, at 50.0 µM, active compounds read high
Procedure, shortened: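 Growth of a checkpoint-deficient yeast mutant is measured after compound exposure. Values represent inhibition relative to vehicle.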

[6] = NCI Yeast Anticancer Drug Screen. Data for the mlh1 rad18 strain (AID 175); details: S. cerevisiae mlh1 rad18 strain growth inhibition; at 50.0 µM; active compounds read high
Procedure, shortened: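 In this whole-cell yeast screen, a strain with altered DNA damage repair is challenged with compound, and its growth is measured against matched vehicle-treated controls.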

Measured: growth inhibition

Nc1ccc(O)c(N=Nc2ccc(S(N)(=O)=O)cc2)c1
inactive: [1] 6% | [2] 0.1% | [3] 13.6% | [4] -1.1% | [5] 18.1% | [6] 10.1%

C1=CC2CCC1C1CSCC21 (stereo not drawn)
inactive: [1] -3.15% | [2] -11.6% | [3] -8.95% | [4] -33.8% | [5] -3.45% | [6] -12.7%

C=C(C)CN(CC(=C)C)c1nc(N)nc(N)n1
inactive: [1] -35.2% | [2] -2.95% | [3] -21.9% | [4] -43.5% | [5] -2.1% | [6] -13.1%

CCN(CC)CCCC(C)n1c(SC)nc2cc(Cl)ccc21 (stereo not drawn)
inactive: [1] -11.5% | [2] -32.9% | [3] 9% | [4] -32.6% | [5] 7.2% | [6] -7.7%

CC(=O)OCCn1c([N+](=O)[O-])cnc1/C=[N+](/C)[O-]
inactive: [1] 11.2% | [2] 16.9% | [3] 16.8% | [4] 1.9% | [5] 9.85% | [6] 33.3%

COc1ccc(C2=C(Cl)c3cc(OC)c(OC)cc3C2Cl)cc1OC (stereo not drawn)
inactive: [1] 41.5% | [2] 18.6% | [3] 21.9% | [4] 26.9% | [5] -6.15% | [6] 17.4%

Nc1ncnc2nc(-c3ccc(C(=O)c4cccc([N+](=O)[O-])c4)cc3)[nH]c12
inactive: [1] 1.85% | [2] 6.35% | [3] -7.5% | [4] -5.4% | [5] 14.6% | [6] -13.2%

COc1c2c(c(OC)c(C(C)=O)c1OC(=O)c1ccccc1)CCO2
inactive: [1] 1% | [2] -14.4% | [3] 11.4% | [4] 11.8% | [5] 0.05% | [6] 15.6%

COC(OC)c1cc(C(=O)O)c2ccccc2n1
inactive: [1] -9.45% | [2] -31.2% | [3] -9.85% | [4] -4.6% | [5] -22.2% | [6] -6.6%

CCCC(=O)C(C)C(=O)CC (stereo not drawn)
inactive: [1] -52.1% | [2] -26.9% | [3] -15.7% | [4] 4.3% | [5] -6.8% | [6] 0.5%

COC(=O)C(C(=O)C(N)=O)c1csc(-n2nc(-c3ccccc3)cc2-c2ccccc2)n1 (stereo not drawn)
inactive: [1] -1.5% | [2] -13.4% | [3] -13.8% | [4] 10.2% | [5] 30.2% | [6] -7.2%

c1ccc(-c2nc3ncncc3[nH]2)cc1
inactive: [1] 7% | [2] -10.3% | [3] -7.65% | [4] -13.8% | [5] -3.45% | [6] -5.6%

Cc1ccc(S(=O)CC(Cl)c2ccccc2)cc1 (stereo not drawn)
inactive: [1] -26.6% | [2] 4.2% | [3] 13.2% | [4] 56% | [5] 14.3% | [6] 21.1%

CCC(C)c1ccc(CCO)cc1 (stereo not drawn)
inactive: [1] 27.2% | [2] 2.4% | [3] -10.2% | [4] 10% | [5] -6.65% | [6] 4.45%

OC1C=CC2CCC1C2 (stereo not drawn)
inactive: [1] -4.85% | [2] 7.15% | [3] -16.4% | [4] 6% | [5] 10.8% | [6] 5.2%

COc1nn(C)c(=O)c2cccnc12
inactive: [1] -2.05% | [2] 7.6% | [3] -3.1% | [4] -6.25% | [5] 12.6% | [6] 1.2%

CC(C)(C)c1ccnc(C(O)(C(F)(F)F)C(F)(F)F)c1
inactive: [1] -3.4% | [2] -12.2% | [3] -12.2% | [4] -43.8% | [5] -7.75% | [6] -12.4%

COC1=C(OC)CCC(/C(C#N)=C/c2ccc(OC)c(OC)c2)=C1
inactive: [1] 18.8% | [2] -3.45% | [3] -10% | [4] -11.8% | [5] -0.9% | [6] 25.4%

CC(=O)OCc1ccc(C)c(COC(C)=O)c1
inactive: [1] 3.45% | [2] -20.6% | [3] -9.4% | [4] 3.8% | [5] 1.1% | [6] -9.4%

C1CCCN(/N=N/N2CCCCCC2)CC1
inactive: [1] -1.5% | [2] 0.4% | [3] -1.7% | [4] -19.1% | [5] 10.8% | [6] 6.65%

O=C(Nc1cccc(C(F)(F)F)c1)C(=O)C(C(=O)c1ccc(Cl)c(Cl)c1)C1OC(=O)c2ccccc21 (stereo not drawn)
inactive: [1] 34.9% | [2] 19.2% | [3] -1.35% | [4] 63.6% | [5] 45.4% | [6] 37.4%

O=C1c2ccccc2-c2nc(-c3ccncc3)cc3c2c1nc1ccccc13
inactive: [1] 25.6% | [2] 18.4% | [3] 27.2% | [4] 11.1% | [5] 14.1% | [6] 34.4%

Oc1cc(-c2ccc(Cl)cc2)cn2c1nc1ccccc12
inactive: [1] -13.3% | [2] -23.8% | [3] -38.5% | [4] -24.1% | [5] -5.75% | [6] -50%

c1ccc(-c2ccc(-c3ccccc3)c3nonc23)cc1
inactive: [1] -32.2% | [2] -2.25% | [3] -13.5% | [4] 23.4% | [5] 27.4% | [6] -4.45%

CCN(CC)C1=NS(=O)(=O)c2ccccc21
inactive: [1] 1.2% | [2] -3.65% | [3] 9.45% | [4] -11.4% | [5] 2.3% | [6] 0.5%

O=C(Nc1ccccc1Cl)Nc1ccccc1Br
inactive: [1] 16.8% | [2] 11.7% | [3] 14.7% | [4] 12.2% | [5] 6.8% | [6] -17.3%

CC1=NN(c2nc(N)nc(CO)n2)C(C)(C)C1
inactive: [1] 12.2% | [2] 5.75% | [3] 3.2% | [4] 5.55% | [5] 1% | [6] -72.5%

CC1=[N+]([O-])C2(CCCC2)N(O)C1(C)C
inactive: [1] -13.8% | [2] -0.7% | [3] 9.7% | [4] 19.5% | [5] -6.25% | [6] 12.8%

O=C(O)Cc1nc(Cl)ccc1Cl
inactive: [1] 16.1% | [2] -7.2% | [3] -0.3% | [4] -15.2% | [5] -1.25% | [6] -1.1%

O=C(N/C(=C\c1ccccc1)C(=O)N1CCNCC1)c1ccccc1
inactive: [1] -1% | [2] 5.3% | [3] 0.65% | [4] -26.8% | [5] 1.15% | [6] 9.65%

CCOC1CCCC(OCC)O1 (stereo not drawn)
inactive: [1] -44.4% | [2] -48.5% | [3] -19.9% | [4] 12% | [5] -37.6% | [6] -27.9%

CC(=O)Nc1ccc(/C=N/NC(N)=O)cc1
inactive: [1] 16.4% | [2] 11.6% | [3] 19.8% | [4] 8.55% | [5] -0.7% | [6] 9.35%

Oc1ccccc1/C=N\c1nccs1
inactive: [1] 10.7% | [2] 19.2% | [3] 18.6% | [4] 12.4% | [5] 23.8% | [6] 13.2%

COc1ccc(NC(=S)N=Nc2c(O)[nH]c3ccccc23)cc1
inactive: [1] -43.2% | [2] -50% | [3] -33.9% | [4] -13.8% | [5] -41.4% | [6] -30.6%

c1csc(-c2cc(-c3cccs3)c(-c3ccsc3)s2)c1
inactive: [1] -46.8% | [2] -43.4% | [3] -32.2% | [4] -26.2% | [5] -19.5% | [6] -46%

Clc1nc(Cl)c2ncnc(Cl)c2n1
inactive: [1] -34.5% | [2] 16.1% | [3] -23.2% | [4] -11.4% | [5] -3.7% | [6] -5.7%

CC1(C)N=C(N)N=C(N)N1c1cccc(/C=C/c2ccc([N+](=O)[O-])cc2)c1
inactive: [1] 2.45% | [2] -7.35% | [3] -6.1% | [4] -43% | [5] -3.3% | [6] 9.75%

O=S(=O)(Nc1ccccc1)c1cc(O)ccc1O
inactive: [1] -3.35% | [2] -11.2% | [3] -9.75% | [4] -12.1% | [5] -26.5% | [6] -9.85%

CC(C)N(C(=O)C12C3C4C5(C#N)C3C1(C#N)C5C42C#N)C(C)C (stereo not drawn)
inactive: [1] -10.4% | [2] -9.9% | [3] -21.8% | [4] 1.5% | [5] -0.7% | [6] -27.4%

CN1C(=O)CC2C(=O)N(Cc3ccccc3)C(=O)C2C1=O (stereo not drawn)
inactive: [1] 14% | [2] -4% | [3] -0.8% | [4] 11.6% | [5] 1.3% | [6] -2.85%

OC1COC(c2ccccc2)OC1C(O)C1OC(c2ccccc2)OCC1O (stereo not drawn)
inactive: [1] 5.3% | [2] -3.8% | [3] 12.2% | [4] -38.9% | [5] -8.2% | [6] 10.7%

Cc1ccc(S(=O)(=O)Oc2ccc(N(CC(=O)O)S(=O)(=O)c3ccc(C)cc3)cc2)cc1
inactive: [1] 45.3% | [2] 9.8% | [3] 29.4% | [4] 11.8% | [5] -1.35% | [6] 17.5%

CN(/N=C/C=N/N(C)C1=NCCCN1)C1=NCCCN1
inactive: [1] -0.95% | [2] 1.15% | [3] 3.8% | [4] 9.1% | [5] 13.2% | [6] -6.35%
